According to PubChem BioAssay AID1159580 (chemical genetic matrix, 2015):
The campaign covered roughly 5,500 compounds. About 2,000 (36%) were called active. Not shown: some 18% with an inconclusive outcome. No stated cut-off is given here; in the data, active means normalized growth mostly below about 0.91 (no sharp cut-off); inconclusive means no clear call, values can overlap the other calls; inactive means mostly above about 0.92. Some of the results follow.

Assay: chemical genetic growth profiling, strain panel (AID 1159580);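 further: tested at 20 µM; growth read once vehicle control cultures reached saturation at 30 °C; 1 = growth at the plate median or of vehicle wells; lower values mean less growth of the strain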
Details: growth OD

Measured: normalized growth

CCN(CC)CCOC(=O)C(c1ccccc1)c1ccccc1
inactive: S. cerevisiae deletion strains, locus YKL068W, active compounds read low 0.986 | S. cerevisiae deletion strains, locus YKL085W, strain MDH1 (second series), active compounds read low 0.994 | S. cerevisiae deletion strains, locus YKL085W, strain MDH1, active compounds read low 0.994 | S. cerevisiae deletion strains, locus YKL160W, strain elf1, active compounds read low 0.985 | S. cerevisiae deletion strains, locus YKL190W, strain CNB1, active compounds read low 0.989 | S. cerevisiae deletion strains, locus YKR001C, strain vps1, active compounds read low 1 | S. cerevisiae deletion strains, locus YKR026C, strain gcn3, active compounds read low 0.963 | S. cerevisiae deletion strains, locus YKR091W, strain srl3, active compounds read low 0.98 | S. cerevisiae deletion strains, locus YLL001W, strain dnm1, active compounds read low 0.952 | S. cerevisiae deletion strains, locus YLL026W, active compounds read low 0.971 | S. cerevisiae deletion strains, locus YLL041C, strain sdh2, active compounds read low 0.974 | S. cerevisiae deletion strains, locus YLR027C, strain aat2, active compounds read low 0.985 | S. cerevisiae deletion strains, locus YLR039C, strain RIC1, active compounds read low 1 | S. cerevisiae deletion strains, locus YLR058C, strain SHM2, active compounds read low 0.999 | S. cerevisiae deletion strains, locus YLR102C, strain apc9, active compounds read low 0.988 | S. cerevisiae deletion strains, locus YLR113W, strain HOG1, active compounds read low 0.965 | S. cerevisiae deletion strains, locus YLR221C, strain rsa3, active compounds read low 1 | S. cerevisiae deletion strains, locus YLR258W, strain gsy2, active compounds read low 0.963 | S. cerevisiae deletion strains, locus YLR262C, strain YPT6 (second series), active compounds read low 0.966 | S. cerevisiae deletion strains, locus YLR262C, strain YPT6, active compounds read low 1 | S. cerevisiae deletion strains, locus YLR268W, strain sec22, active compounds read low 0.984 | S. cerevisiae deletion strains, locus YLR320W, strain mms22, active compounds read low 1.01 | S. cerevisiae deletion strains, locus YLR330W, strain CHS5, active compounds read low 0.991 | S. cerevisiae deletion strains, locus YLR342W, strain FKS1 (second series), active compounds read low 0.988 | S. cerevisiae deletion strains, locus YLR342W, strain FKS1, active compounds read low 0.968 | S. cerevisiae deletion strains, locus YLR357W, strain rsc2, active compounds read low 0.982 | S. cerevisiae deletion strains, locus YLR370C, strain arc18, active compounds read low 0.945 | S. cerevisiae deletion strains, locus YLR371W, strain rom2, active compounds read low 1 | S. cerevisiae deletion strains, locus YLR384C, strain iki3, active compounds read low 0.97 | S. cerevisiae deletion strains, locus YLR418C, strain cdc73, active compounds read low 0.961 | S. cerevisiae deletion strains, locus YML016C, strain PPZ1, active compounds read low 0.998 | S. cerevisiae deletion strains, locus YML032C, strain rad52, active compounds read low 1 | S. cerevisiae deletion strains, locus YML120C, strain ndi1, active compounds read low 0.961 | S. cerevisiae deletion strains, locus YML124C, strain tub3, active compounds read low 0.992 | S. cerevisiae deletion strains, locus YMR058W, strain fet3, active compounds read low 0.97 | S. cerevisiae deletion strains, locus YMR078C, strain ctf18, active compounds read low 0.983 | S. cerevisiae deletion strains, locus YMR125W, strain sto1, active compounds read low 0.949 | S. cerevisiae deletion strains, locus YMR129W, active compounds read low 0.975 | S. cerevisiae deletion strains, locus YMR205C, strain PFK2, active compounds read low 0.971 | S. cerevisiae deletion strains, locus YMR223W, strain ubp8, active compounds read low 0.98 | S. cerevisiae deletion strains, locus YMR231W, strain pep5, active compounds read low 0.977 | S. cerevisiae deletion strains, locus YMR263W, strain SAP30, active compounds read low 0.991 | S. cerevisiae deletion strains, locus YMR307W, strain GAS1, active compounds read low 1.02 | S. cerevisiae deletion strains, locus YNL067W, strain RPL9B, active compounds read low 1.01 | S. cerevisiae deletion strains, locus YNL071W, strain lat1, active compounds read low 0.973 | S. cerevisiae deletion strains, locus YNL128W, strain TEP1, active compounds read low 0.968 | S. cerevisiae deletion strains, locus YNL183C, strain NPR1, active compounds read low 0.94 | S. cerevisiae deletion strains, locus YNL209W, strain ssb2, active compounds read low 0.969 | S. cerevisiae deletion strains, locus YNL233W, strain BNI4, active compounds read low 1.03 | S. cerevisiae deletion strains, locus YNL248C, strain rpa49, active compounds read low 0.976 | S. cerevisiae deletion strains, locus YNL250W, strain rad50, active compounds read low 0.99 | S. cerevisiae deletion strains, locus YNL271C, strain bni1, active compounds read low 0.984 | S. cerevisiae deletion strains, locus YNL298W, strain CLA4, active compounds read low 0.982 | S. cerevisiae deletion strains, locus YNL307C, strain MCK1, active compounds read low 0.998 | S. cerevisiae deletion strains, locus YNL322C, strain KRE1 (second series), active compounds read low 0.96 | S. cerevisiae deletion strains, locus YNL322C, strain KRE1, active compounds read low 0.987 | S. cerevisiae deletion strains, locus YNR049C, strain mso1, active compounds read low 0.96 | S. cerevisiae deletion strains, locus YNR052C, strain pop2, active compounds read low 0.98 | S. cerevisiae deletion strains, locus YOL006C, strain TOP1, active compounds read low 1.04 | S. cerevisiae deletion strains, locus YOL012C, strain htz1 0.836 | S. cerevisiae deletion strains, locus YOL147C, strain pex11, active compounds read low 0.994 | S. cerevisiae deletion strains, locus YOR001W, strain rrp6, active compounds read low 0.979 | S. cerevisiae deletion strains, locus YOR061W, strain CKA2, active compounds read low 0.999 | S. cerevisiae deletion strains, locus YOR069W, strain VPS5, active compounds read low 0.989 | S. cerevisiae deletion strains, locus YOR070C, strain gyp1, active compounds read low 0.974 | S. cerevisiae deletion strains, locus YOR080W, strain dia2, active compounds read low 0.957 | S. cerevisiae deletion strains, locus YOR083W, strain WHI5, active compounds read low 0.977 | S. cerevisiae deletion strains, locus YOR106W, strain vam3, active compounds read low 0.967 | S. cerevisiae deletion strains, locus YOR136W, strain idh2, active compounds read low 0.993 | S. cerevisiae deletion strains, locus YOR144C, strain elg1, active compounds read low 1 | S. cerevisiae deletion strains, locus YOR184W, strain ser1, active compounds read low 0.982 | S. cerevisiae deletion strains, locus YOR231W, strain MKK1, active compounds read low 0.989 | S. cerevisiae deletion strains, locus YOR265W, strain rbl2, active compounds read low 0.968 | S. cerevisiae deletion strains, locus YOR270C, strain vph1, active compounds read low 0.941 | S. cerevisiae deletion strains, locus YOR290C, strain snf2, active compounds read low 0.975 | S. cerevisiae deletion strains, locus YOR316C, strain cot1, active compounds read low 0.986 | S. cerevisiae deletion strains, locus YPL051W, strain arl3, active compounds read low 0.978 | S. cerevisiae deletion strains, locus YPL055C, strain LGE1, active compounds read low 1.02 | S. cerevisiae deletion strains, locus YPL078C, strain atp4, active compounds read low 0.965 | S. cerevisiae deletion strains, locus YPL106C, strain sse1, active compounds read low 0.931 | S. cerevisiae deletion strains, locus YPL240C, strain hsp82, active compounds read low 0.958 | S. cerevisiae deletion strains, locus YPL241C, strain CIN2, active compounds read low 0.991 | S. cerevisiae deletion strains, locus YPL256C, strain CLN2, active compounds read low 0.971 | S. cerevisiae deletion strains, locus YPR119W, strain clb2, active compounds read low 1 | S. cerevisiae deletion strains, locus YPR141C, strain kar3, active compounds read low 0.989 | S. cerevisiae deletion strains, locus YPR163C, strain tif3, active compounds read low 0.996 | S. cerevisiae deletion strains, locus YPR167C, strain met16, active compounds read low 0.987 | S. cerevisiae deletion strains, strain wtn01, active compounds read low 0.969 | S. cerevisiae strains, strain wild type, active compounds read low 0.992
